# PubChem BioAssay (EPA / NIEHS)
# Results filed as inconclusive are left out. Activity calls are given as the source filed them. How the source made its calls: active means hit-call score of the fitted dose curve at least 0.9, where 1 is the maximum; inconclusive means response in the unintended direction; inactive means score below 0.9.
# How the values were obtained:
# [1] = Tanguay_ZF_120hpf_EYE_legacy: (Legacy) Oregon State University Tanguay Lab 120 Hour Post-fertilization zebrafish Assay for Eye Malformation (AID 2283636)
# In short: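 Binary brightfield scoring of eye defects at 120 hpf after static exposure from 6 hpf of single pronase-dechorionated wild-type embryos (28C, 0.64% DMSO). Non-mortality endpoints omitted where embryos died; fit vs DMSO.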
# [2] = Tanguay_ZF_120hpf_SNOU_legacy: (Legacy) Oregon State University Tanguay Lab 120 Hour Post-fertilization zebrafish Assay for Snout Malformation (AID 2283637)
# In short: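 Binary snout-malformation call at 120 hpf in wild-type 5D embryos, chorion removed by pronase, under static exposure from 6 hpf at 28C (0.64% DMSO). Embryos dying by 24 or 120 hpf excluded.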
# [3] = Tanguay_ZF_120hpf_JAW_legacy: (Legacy) Oregon State University Tanguay Lab 120 Hour Post-fertilization zebrafish Assay for Jaw Malformation (AID 2283638)
# In short: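 Steps: dechorionate 4 hpf embryos (pronase); plate 1/well at 6 hpf; add test chemical, 0.64% DMSO final; seal, cover, hold at 28C statically to 120 hpf; score jaw defect presence/absence microscopically. Dead embryos not scored.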
# [4] = Tanguay_ZF_120hpf_PE_legacy: (Legacy) Oregon State University Tanguay Lab 120 Hour Post-fertilization zebrafish Assay for Pericardial Edema (AID 2283640)
# In short: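 Embryos from wild-type 5D adults were staged, then dosed in 0.64% DMSO. They were kept sealed in the dark at 28C until 120 hpf. Pericardial edema was then recorded as present or absent.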
# [5] = Tanguay_ZF_120hpf_BRAI_legacy: (Legacy) Oregon State University Tanguay Lab 120 Hour Post-fertilization zebrafish Assay for Brain Malformation (AID 2283641)
# In short: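 Wild-type 5D larvae, static waterborne exposure to 120 hpf, 28C, 0.64% v/v DMSO. Brightfield scoring of brain defects, binary; dead embryos excluded. Positive ctrl 5uM trimethyltin chloride.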
# [6] = Tanguay_ZF_120hpf_SOMI_legacy: (Legacy) Oregon State University Tanguay Lab 120 Hour Post-fertilization zebrafish Assay for Somite Malformation (AID 2283647)
# In short: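 Read-out: presence or absence of somite malformation in 120 hpf larvae, gain-of-signal relative to DMSO baseline. Embryos lacked chorion (pronase, 4 hpf) and were exposed statically from 6 hpf at 28C; dead larvae not scored.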
# [7] = Tanguay_ZF_120hpf_PFIN_legacy: (Legacy) Oregon State University Tanguay Lab 120 Hour Post-fertilization zebrafish Assay for Pectoral Fin Malformation (AID 2283648);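 further: each larva judged yes or no for fin defect by brightfield with dead larvae skipped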
# In short: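 Pectoral fin malformation was recorded as a binary endpoint at 120 hpf in wild-type Tropical 5D larvae, which had been dechorionated and exposed statically from 6 hpf at 28C in 0.64% DMSO. Dead embryos were excluded.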
# [8] = Tanguay_ZF_120hpf_CFIN_legacy: (Legacy) Oregon State University Tanguay Lab 120 Hour Post-fertilization zebrafish Assay for Caudal Fin Malformation (AID 2283649)
# In short: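 Binary presence or absence of caudal fin malformation at 120 hpf, read by brightfield microscopy, with DMSO as baseline. Larvae came from 5D wild-type embryos exposed statically from 6 hpf at 28C after pronase dechorionation.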
# [9] = Tanguay_ZF_120hpf_PIG_legacy: (Legacy) Oregon State University Tanguay Lab 120 Hour Post-fertilization zebrafish Assay for Pigmentation Malformation (AID 2283650)
# In short: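 Pigment malformation recorded as a binary call at 120 hpf in zebrafish (Tropical 5D) exposed singly from 6 hpf after pronase dechorionation. Static, sealed, 28C exposure, 0.64% DMSO; mortality excludes scoring; positive-direction fit against DMSO.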
# [10] = Tanguay_ZF_120hpf_SWIM_legacy: (Legacy) Oregon State University Tanguay Lab 120 Hour Post-fertilization zebrafish Assay for Swim Bladder Malformation (AID 2283654);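 further: swim bladder malformation in each larva scored yes or no under brightfield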
# In short: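 Scoring is binary for swim bladder defects at 120 hpf, by brightfield inspection of zebrafish larvae. Embryos were exposed singly from 6 hpf after pronase dechorionation, at 28C with 0.64% DMSO; mortality excluded scoring.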
# [11] = Tanguay_ZF_120hpf_TRUN_legacy: (Legacy) Oregon State University Tanguay Lab 120 Hour Post-fertilization zebrafish Assay for Truncated Body (AID 2283655)
# In short: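 Truncated body is recorded as a binary endpoint at 120 hpf by brightfield imaging of wild-type 5D larvae. Exposure runs statically from 6 hpf at 28C with 0.64% DMSO; embryos dying earlier are not scored.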
# [12] = read-out: ABC Transporter (ABCB1), ABCB1 (gene 5243); experiment: CLD_ABCB1_6hr: CellzDirect (CLD) Gene Expression Assay for ABC Transporter (ABCB1) at 6 hours (AID 2283659);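 further: hits raise ABCB1 transcript above the DMSO vehicle baseline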
# In short: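 ABCB1 transcript measured by quantitative nuclease protection assay, chemiluminescent read-out, 6 h after dosing human hepatocyte cultures (0.2% DMSO vehicle, daily redosing). Activity fitted as increase over DMSO baseline; cytotoxicity flagged by phase-contrast morphology.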
# [13] = read-out: Broad substrate specificity ATP-binding cassette transporter ABCG2 (Homo sapiens) (UniProt Q9UNQ0); experiment: CLD_ABCG2_6hr: CellzDirect (CLD) Gene Expression Assay for ABC Transporter (ABCG2) at 6 hours (AID 2283660)
# In short: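 ABCG2 mRNA induction measured by qNPA chemiluminescence in human primary hepatocyte cultures, 6 h post-dose. Chemicals tested at several concentrations against a 0.2% DMSO vehicle; positive-direction fit relative to DMSO.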
# [14] = read-out: xenobiotic metabolism (CYP1A1), CYP1A1 (gene 1543); experiment: CLD_CYP1A1_6hr: CellzDirect (CLD) Gene Expression Assay for xenobiotic metabolism (CYP1A1) at 6 hours (AID 2283661);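 on AC50: potency for transcript induction above DMSO vehicle baseline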
# In short: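 Read-out 6 h post-dose: qNPA chemiluminescent quantitation of transcript induction against 0.2% DMSO. Cells were cultured primary human hepatocytes from two separate donor preparations; phase-contrast morphology annotated apparent cytotoxicity.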
# [15] = Tanguay_ZF_120hpf_OTIC_legacy: (Legacy) Oregon State University Tanguay Lab 120 Hour Post-fertilization zebrafish Assay for Otic Vesicle Malformation (AID 2283639)
# In short: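 Wild-type zebrafish larvae, whole-embryo exposure from early stage to 120 hpf at 28C. Binary brightfield scoring of otic vesicle morphology, fitted in the positive direction against the DMSO baseline.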
# [16] = Tanguay_ZF_120hpf_NC_legacy: (Legacy) Oregon State University Tanguay Lab 120 Hour Post-fertilization zebrafish Assay for Notochord and Tail Malformation (AID 2283656)
# In short: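 Binary notochord-distortion calls, made by brightfield inspection, form the read-out; activity is fitted in the positive direction against DMSO. Exposure ran statically from 6 to 120 hpf at 28C with 0.64% DMSO.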
# [17] = Tanguay_ZF_120hpf_CIRC_legacy: (Legacy) Oregon State University Tanguay Lab 120 Hour Post-fertilization zebrafish Assay for Circulatory Malformation (AID 2283651)
# In short: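 Binary circulatory-malformation call at 120 hpf via brightfield imaging, relative to DMSO controls. Embryos (5D strain, chorion removed) received static, light-shielded exposure at 28C.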
# Broad substrate specificity ATP-binding cassette transporter ABCG2 (Homo sapiens), sequence (Q9UNQ0 whole entry, looked up): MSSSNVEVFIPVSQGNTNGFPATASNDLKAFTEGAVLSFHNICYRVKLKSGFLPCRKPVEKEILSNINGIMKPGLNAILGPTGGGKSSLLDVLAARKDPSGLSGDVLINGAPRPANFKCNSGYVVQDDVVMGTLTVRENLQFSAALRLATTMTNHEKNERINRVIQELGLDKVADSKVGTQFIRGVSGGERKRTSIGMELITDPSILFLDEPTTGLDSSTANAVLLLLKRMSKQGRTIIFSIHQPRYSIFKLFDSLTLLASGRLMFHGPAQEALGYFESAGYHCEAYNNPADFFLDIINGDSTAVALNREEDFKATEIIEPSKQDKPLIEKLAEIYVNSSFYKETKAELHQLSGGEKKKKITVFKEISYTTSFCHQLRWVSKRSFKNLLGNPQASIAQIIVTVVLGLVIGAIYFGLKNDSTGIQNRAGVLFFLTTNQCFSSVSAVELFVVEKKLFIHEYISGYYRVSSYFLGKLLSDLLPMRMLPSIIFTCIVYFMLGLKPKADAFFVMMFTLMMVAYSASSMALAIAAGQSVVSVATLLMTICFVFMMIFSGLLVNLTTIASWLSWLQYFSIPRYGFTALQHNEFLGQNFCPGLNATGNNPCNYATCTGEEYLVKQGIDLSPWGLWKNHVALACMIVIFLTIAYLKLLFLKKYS
SMILES,outcome [1],outcome [2],outcome [3],outcome [4],outcome [5],outcome [6],outcome [7],outcome [8],outcome [9],outcome [10],outcome [11],outcome [12],outcome [13],AC50 [14],outcome [15],outcome [16],outcome [17],outcome [14]
CNc1cnn(-c2cccc(C(F)(F)F)c2)c(=O)c1Cl,inactive,inactive,inactive,inactive,inactive,inactive,inactive,inactive,inactive,inactive,inactive,inactive,inactive,3.97 µM (active),–,–,–,–
COc1cc(OC)nc(Sc2cccc(Cl)c2C(=O)O)n1,inactive,inactive,inactive,inactive,inactive,–,inactive,inactive,inactive,inactive,inactive,inactive,inactive,–,inactive,inactive,–,–
Nc1nc(N)nc(NC2CC2)n1,inactive,inactive,inactive,–,–,inactive,inactive,inactive,inactive,inactive,inactive,inactive,–,–,inactive,–,inactive,inactive
CCOP(=S)(OCC)Oc1cc(C)nc(C(C)C)n1,–,inactive,–,inactive,–,–,inactive,inactive,inactive,–,inactive,inactive,inactive,0.682 µM (active),inactive,inactive,–,–
N#CSCSC#N,inactive,inactive,–,inactive,–,inactive,inactive,inactive,–,inactive,inactive,inactive,inactive,–,inactive,inactive,–,–
